High-throughput results deposited in PubChem BioAssay by National Center for Advancing Translational Sciences (NCATS).
Compounds with a hit are over-represented: about 9.2% of the library has one in this group of screens.
ELG1 genotox: induces genotoxicity in HEK293T cells with luciferase-tagged ELG1 | HEK293T ELG1-luciferase reporter, luminescence, 16 h | Potency, µM (top dose mostly 46 µM), hits mostly activators | hit rate 1.3% among 330,000 | AID 504466; note: nearly all actives have a fitted effect of over 60% in size
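HEK293T cells expressing luciferase-tagged ELG1 were treated with compound or DMSO for 16 hr at 37°C. Luciferase activity was then read after 30 min with ONE-Glo at room temperature; rising signal flags genetic stress.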
SMN2 splice enh: enhancers of SMN2 splice variant expression. HEK293 SMN2-luciferase splicing reporter, luminescence, 30-36 h. Potency, µM (titrated, usually from 46.1 µM), most hits filed as activators. hit rate 2.8% among 210,000. AID 1458; note: nearly all actives have a fitted effect of over 55% in size
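HEK293 cells carry an SMN2 minigene-luciferase reporter in which exon 7 inclusion puts luciferase in frame. Cells were seeded at 2000 cells/well, attached for 10-12 hours, then exposed to compounds for 30-36 hours at 37C before ONE-Glo luminescence.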
NPC1 prom act: activators of NPC1 promoter. AID 485313. Potency, µM (titrated, usually from 9.22 µM), hits mostly activators. Huh7 NPC1 promoter luciferase reporter, 24 h. hit rate 2.4% among 320,000; note: nearly all actives have a fitted effect of over 60% in size
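Luminescence from an NPC1 promoter-driven luciferase reporter in stably transfected Huh7 cells was measured after 24 h compound treatment at 37 °C, followed by 10 min ambient incubation with luciferase detection reagent.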
ELG1 repair inh: ELG1-dependent DNA repair inhibition | hit rate 2.3% among 330,000 | AID 504467 | Potency, µM (top dose mostly 46.1 µM), hits mostly inhibitors | HEK293T ELG1-luciferase reporter, luminescence, 16 h; DNA damage induced by 5-fluorouridine; note: nearly all actives have a fitted effect of over 55% in size
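5-Fluorouridine DNA damage + compound/DMSO, 2,000 cells/well, 16 h, 37 °C/5% CO2. ONE-Glo, 30 min RT, luminescence. Readout = decrease in reporter signal.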
Rab9 prom act: Rab9 promoter activation; Huh7 Rab9 promoter-luciferase reporter, luminescence, 24 h; Potency, µM (doses to about 9.22 µM), hits mostly activators; hit rate 2.8% among 320,000; AID 485297; note: nearly all actives have a fitted effect of over 60% in size
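Luminescence from Amplite-detected luciferase (10 minutes, ambient) reports Rab9 promoter activation. Before that, stable Rab9-luciferase Huh7 cells (1500/well, reduced-serum OP-MEM I plus 10% FBS) were exposed to compound for 24 hours at 37C.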
FLuc modulator: firefly luciferase modulation, counter-screen for miR-21 project | Potency, µM (top dose mostly 57.5 µM), most hits filed as inhibitors | hit rate 6.9% among 360,000 | purified FLuc, Km substrates, luminescence inhibition; note: nearly all actives have a fitted effect of over 55% in size
Target sequence (P08659 whole entry, looked up): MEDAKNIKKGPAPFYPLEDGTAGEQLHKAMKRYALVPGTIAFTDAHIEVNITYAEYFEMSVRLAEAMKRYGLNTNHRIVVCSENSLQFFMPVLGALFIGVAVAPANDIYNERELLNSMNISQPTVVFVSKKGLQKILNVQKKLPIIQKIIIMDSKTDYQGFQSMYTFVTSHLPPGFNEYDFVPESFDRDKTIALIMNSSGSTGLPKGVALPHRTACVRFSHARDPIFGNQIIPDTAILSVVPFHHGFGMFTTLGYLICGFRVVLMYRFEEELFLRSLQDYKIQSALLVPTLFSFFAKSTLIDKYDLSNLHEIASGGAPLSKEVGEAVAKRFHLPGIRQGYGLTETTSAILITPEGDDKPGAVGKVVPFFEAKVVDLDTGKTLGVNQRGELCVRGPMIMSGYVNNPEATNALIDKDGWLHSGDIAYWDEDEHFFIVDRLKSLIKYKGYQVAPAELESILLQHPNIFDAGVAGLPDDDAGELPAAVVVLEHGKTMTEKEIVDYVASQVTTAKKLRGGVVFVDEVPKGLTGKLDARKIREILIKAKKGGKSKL
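Purified P. pyralis luciferase (10nM final) with 10uM D-luciferin and 10uM ATP (Km levels) in 50mM Tris acetate pH 7.5, 10mM Mg acetate, 0.01% Tween-20, 0.05% BSA; qHTS 6-point titration, ~60 µM downward; luminescence read.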
Each line names hits and unclear results; the compound was inactive in the other large screens. Calls come from the whole dose curve; as a rule, active = well fitted curve in the direction sought with a large enough effect; inconclusive = small, poorly fitted or top-dose-only effect, or another doubt; inactive = no such curve, though single readings can be large; an effect the other way counts as inactive or inconclusive.

Cc1ccccc1C(=O)O/N=C1\CCS(=O)(=O)c2sccc21	ELG1 genotox 12µM, NPC1 prom act inconclusive, ELG1 repair inh inconclusive, Rab9 prom act inconclusive, FLuc modulator 0.6µM
CCOc1ccc(Nc2ccc([N+](=O)[O-])c3nonc23)cc1	NPC1 prom act inconclusive, ELG1 repair inh inconclusive, Rab9 prom act 4.5µM, FLuc modulator 12µM (no result: SMN2 splice enh)
Clc1ccc(N2CCN(/N=C/c3cccnc3)CC2)cc1	none (no result: SMN2 splice enh)
CC(C)(C)c1ccc(C(=O)NC(=S)NCc2cccnc2)cc1	FLuc modulator 24µM
O=C1N[C@@H](Cc2ccccc2)COC(=O)[C@H](Cc2ccc(F)cc2)C/C=C\C[C@@H]1CC(=O)N(CCO)Cc1ccccc1	ELG1 repair inh 21µM (no result: SMN2 splice enh, NPC1 prom act, Rab9 prom act, FLuc modulator)
C/C=C/C=C\C(=O)Nc1cccc(C2=NOC3(C2)C[C@@H](C(N)=O)N(C(=O)c2cc([N+](=O)[O-])cc([N+](=O)[O-])c2C)C3)c1 (stereo not given in full)	FLuc modulator 7.6µM (no result: SMN2 splice enh)
O=C(Nc1ccc(Cl)c(Cl)c1)c1ccc(Cn2cc(Cl)cn2)cc1	FLuc modulator 19µM
CCOC(=O)CSc1nc2sc3c(c2c(=O)[nH]1)CC(C)(CC)OC3 (stereo not given)	none
C/C(=N\OC(=O)c1cccc(C(F)(F)F)c1)c1sc(-c2ccccc2)nc1C	SMN2 splice enh 25µM, NPC1 prom act 3.5µM, ELG1 repair inh inconclusive, Rab9 prom act 4µM
COc1ccccc1C1CC(c2c(-c3ccccc3)c3cc(Cl)ccc3[nH]c2=O)=NN1S(C)(=O)=O (stereo not given)	ELG1 repair inh inconclusive
O=C(Oc1ccc(C(=S)N2CCC(O)CC2)cc1)c1ccc(Cl)cc1	FLuc modulator 5.4µM
COc1ccc(C(=O)OC(C)C(=O)Nc2cc(C(F)(F)F)ccc2Cl)c(OC)c1OC (stereo not given)	ELG1 repair inh 21µM
Cc1cccc(CCNC(=O)c2ccc3c(c2)nc2n3CCOC2)c1	FLuc modulator 15µM (no result: ELG1 genotox, SMN2 splice enh, NPC1 prom act, ELG1 repair inh, Rab9 prom act)
CC1=NN(C(N)=S)C(=O)C1N=Nc1cccc(Cl)c1 (stereo not given)	ELG1 genotox inconclusive, NPC1 prom act inconclusive, ELG1 repair inh inconclusive, Rab9 prom act inconclusive, FLuc modulator 16.9µM (no result: SMN2 splice enh)
COc1ccc(/C=N/NC(=O)c2nn(-c3ccc(Cl)cc3)c(=O)c3c(N)scc23)cc1	FLuc modulator inconclusive
Cc1cc(Cl)n2ncc(-c3ccccc3)c2n1	ELG1 genotox inconclusive, ELG1 repair inh inconclusive, Rab9 prom act inconclusive, FLuc modulator 12µM (no result: SMN2 splice enh)
CSc1ccc(/C=N/n2c(C3CCCCC3)n[nH]c2=S)cc1	ELG1 repair inh inconclusive (no result: SMN2 splice enh)
Cn1c(CCNC(=O)c2ccco2)nc2cc(NC(=O)c3ccccc3Cl)ccc21	ELG1 repair inh inconclusive (no result: SMN2 splice enh)
O=C(NCc1ccccc1)c1cc2ccc(O)cc2oc1=O	ELG1 genotox inconclusive, NPC1 prom act inconclusive, ELG1 repair inh inconclusive, Rab9 prom act 3.2µM, FLuc modulator 12µM (no result: SMN2 splice enh)
O=c1cc(-c2c(F)c(F)c(F)c(F)c2F)oc2ccccc12	none
CCOc1ccc2nc(N3CCN(C(=O)c4ccco4)CC3)sc2c1	FLuc modulator 21µM (no result: ELG1 genotox, SMN2 splice enh, NPC1 prom act, ELG1 repair inh, Rab9 prom act)
COc1ccc(NC(=O)Cn2c(=O)n(-c3ccc(Cl)cc3)c(=O)c3c(C)c(C(=O)N(C)C)sc32)cc1Cl	none (no result: ELG1 genotox, SMN2 splice enh, NPC1 prom act, ELG1 repair inh, Rab9 prom act)
COc1ccc(Nc2nc(C)nc3c2nnn3Cc2ccccc2Cl)c(OC)c1	none (no result: SMN2 splice enh)
CCC(CO)Nc1ccc(-c2n[nH]c(=O)c3ccccc23)cc1[N+](=O)[O-] (stereo not given)	ELG1 repair inh inconclusive (no result: SMN2 splice enh)
CCN1CCN(Cc2ccc(NC(=O)Nc3ccccc3Cl)cc2)CC1	ELG1 genotox 18µM, SMN2 splice enh inconclusive, NPC1 prom act 4µM, ELG1 repair inh inconclusive, Rab9 prom act 3.5µM, FLuc modulator 6.7µM
Cc1ccc(C)n1-c1nccc(-c2cccs2)n1	none
COc1ccc(-c2cc3ccccc3c(=O)o2)cc1	SMN2 splice enh 13µM (no result: ELG1 genotox, NPC1 prom act, ELG1 repair inh, Rab9 prom act, FLuc modulator)
CCOc1ccc(NC(=O)c2cnn(-c3ccc(C)c(C)c3)c2C2CCN(C(=O)OC(C)(C)C)CC2)cc1	none (no result: ELG1 genotox, NPC1 prom act, ELG1 repair inh, Rab9 prom act)
CCn1c(=O)n(CC)c2cc(N3CCCCC3)c(NC(=O)Nc3ccccc3Cl)cc21	none (no result: ELG1 genotox, SMN2 splice enh, NPC1 prom act, ELG1 repair inh, Rab9 prom act)
O=C(C[C@@H]1C/C=C\C[C@@H](Cc2ccc(F)cc2)C(=O)OC[C@@H]2CCCN2C1=O)N[C@H](CO)Cc1ccccc1	none (no result: SMN2 splice enh, NPC1 prom act, Rab9 prom act, FLuc modulator)
COCCCn1c(SCC(=O)Nc2ccc(NC(C)=O)cc2)nc2sc3c(c2c1=O)CCC3	none (no result: SMN2 splice enh)
O=C(CSc1nc2ccccc2s1)N1CCN(C(=O)c2ccco2)CC1	none
